For 10 molecules, Potency and outcome results are on record in PubChem BioAssay (Tox21).

A short description of test [1]: qHTS assay to identify aromatase inhibitors - cell viability counter screen (AID 743084).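 Further: cells stimulated with testosterone during compound exposure; nearly all actives have a fitted effect of over 55% in size.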 For orientation: qHTS replaces the single test concentration by a dilution series.
The target of test [2] is Aryl hydrocarbon receptor (Homo sapiens) (UniProt P35869). Nature of the test: qHTS assay to identify small molecule that activate the aryl hydrocarbon receptor (AhR) signaling pathway (AID 743085). Further: nearly all actives have a fitted effect of over 15% in size. Further: potency means the concentration at half of the fitted maximal effect.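 On activation: HG2L7.5c1 human HepG2 liver cells with stably integrated DRE-driven firefly reporter; series mostly up to about 70 µM.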 In a few lines: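 HepG2 cells (HG2L7.5c1) stably carrying a firefly luciferase reporter driven by 20 dioxin responsive elements were exposed to compound for 24 h at 37C after a 5 h settling period; luminescence rise (ONE-Glo) indicated activation.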
Chain of Aryl hydrocarbon receptor (Homo sapiens) (P35869 whole entry, looked up): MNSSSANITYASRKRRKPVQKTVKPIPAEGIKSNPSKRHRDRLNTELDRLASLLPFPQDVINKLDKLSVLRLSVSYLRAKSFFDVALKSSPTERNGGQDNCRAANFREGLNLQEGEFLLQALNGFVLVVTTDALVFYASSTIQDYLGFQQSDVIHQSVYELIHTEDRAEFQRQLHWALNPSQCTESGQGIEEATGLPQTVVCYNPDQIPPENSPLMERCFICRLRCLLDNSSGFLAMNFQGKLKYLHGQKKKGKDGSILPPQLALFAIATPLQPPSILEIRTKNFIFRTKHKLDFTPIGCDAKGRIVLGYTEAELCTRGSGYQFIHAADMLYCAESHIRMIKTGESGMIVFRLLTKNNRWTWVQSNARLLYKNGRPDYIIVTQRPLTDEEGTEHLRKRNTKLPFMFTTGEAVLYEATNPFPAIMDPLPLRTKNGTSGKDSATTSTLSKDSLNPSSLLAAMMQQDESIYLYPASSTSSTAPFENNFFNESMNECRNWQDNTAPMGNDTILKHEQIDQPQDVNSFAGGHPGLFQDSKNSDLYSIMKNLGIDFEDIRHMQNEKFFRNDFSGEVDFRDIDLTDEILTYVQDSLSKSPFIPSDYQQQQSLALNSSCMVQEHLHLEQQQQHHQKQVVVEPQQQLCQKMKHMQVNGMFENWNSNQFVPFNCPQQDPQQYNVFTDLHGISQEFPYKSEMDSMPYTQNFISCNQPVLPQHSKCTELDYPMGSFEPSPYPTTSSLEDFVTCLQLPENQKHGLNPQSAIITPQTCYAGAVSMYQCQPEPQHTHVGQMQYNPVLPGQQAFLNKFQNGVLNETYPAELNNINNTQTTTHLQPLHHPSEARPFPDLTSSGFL

The nature of test [3]: qHTS assay to identify small molecule that activate the aryl hydrocarbon receptor (AhR) signaling pathway - cell viability counter screen (AID 743086).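 Further: HepG2 liver cells carrying the AhR DRE luciferase reporter; series mostly up to about 70 µM; nearly all actives have a fitted effect of over 45% in size.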 In short, it runs like this:
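Cytotoxicity counter screen: CellTiter-Fluor signal (30 min, 37 C) in 4000 HepG2 cells/well carrying the DRE-luciferase reporter, following 24 h compound exposure at 37 C.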

A short description of test [4]: qHTS assay to identify small molecule antagonists of the peroxisome proliferator-activated receptor gamma (PPARg) signaling pathway - cell viability counter screen (AID 743194). Further: nearly all actives have a fitted effect of over 55% in size. In a few lines:
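Viability was measured as CellTiter-Glo luminescence in GeneBLAzer PPARg UAS-bla HEK293H cells. These cells had been exposed 17 h at 37 C to compounds together with rosiglitazone at 50 nM final, with the beta-lactamase readout taken in the same wells.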

Test [5] in a line: qHTS assay for small molecule agonists of the antioxidant response element (ARE) signaling pathway - cell viability counter screen (AID 743203; calls by dose curve; further: nearly all actives have a fitted effect of over 55% in size). In a few lines: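 CellSensor ARE-bla HepG2 cells, 2,000 per well, rested 5 hrs at 37C/5% CO2, then exposed to compound in DMSO for 16 hrs; viability read as CellTiter-Glo luminescence after 30 min at room temperature, in the reporter wells.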

Test [6] in a line: qHTS assay for small molecule activators of the heat shock response signaling pathway - cell viability counter screen (AID 743209). Further: nearly all actives have a fitted effect of over 50% in size. In short, it runs like this:
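CellSensor HSE-bla HeLa cells, plated overnight at 37 C/5% CO2, were exposed to compounds in DMSO for 5 h at 37 C. Viability was then read in the same wells by CellTiter-Glo luminescence after 30 min at room temperature.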

Test [7] is described as follows: qHTS assay for small molecule activators of the heat shock response signaling pathway (AID 743210; active means well fitted activation curve with a large enough effect in the signal ratio in the repeat runs, with a control signal flat, not every such curve was filed as active; the % refers to the signal ratio;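 further: HeLa cells with beta-lactamase reporter driven by heat shock elements; series mostly up to about 63 µM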). In a few lines:
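HeLa HSE-bla cells, overnight plating; cpd in DMSO 5 h, 37 C; LiveBLAzer B/G FRET substrate 2.5 h RT; fluorescence intensity read.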

Test [8] concerns the target Peroxisome proliferator-activated receptor delta (Homo sapiens) (UniProt Q03181). Nature of the test: qHTS assay to identify small molecule agonists of the peroxisome proliferator-activated receptor delta (PPARd) signaling pathway (AID 743212; calls by dose curve). In a few lines: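 HEK293H PPARd-bla cells; 5 h preincubation 37 C/5% CO2; compound (DMSO) 37 C; LiveBLAzer B/G FRET substrate 2 h RT; fluorescence intensity.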

Test [9] is described as follows: qHTS assay to identify small molecule antagonists of the peroxisome proliferator-activated receptor delta (PPARd) signaling pathway - cell viability counter screen (AID 743213). Further: nearly all actives have a fitted effect of over 50% in size. In short, it runs like this:
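PPARd-bla HEK293H cells were treated with compounds plus agonist L165041 (300 nM final) for 17 h at 37 C. Viability was then read in the same wells by CellTiter-Glo luminescence after 30 min at room temperature.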

In test [10] the target is Peroxisome proliferator-activated receptor delta (Homo sapiens) (UniProt Q03181). Nature of the test: qHTS assay to identify small molecule antagonists of the peroxisome proliferator-activated receptor delta (PPARd) signaling pathway (AID 743215; active means well fitted inhibition curve with a large enough effect in the signal ratio in the repeat runs, not every such curve was filed as active; the % refers to the signal ratio;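 further: cells stimulated with agonist L165041 at 300 nM final during compound exposure; series mostly up to about 62 µM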). In a few lines:
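PPARd UAS-bla HEK293H cells were pre-incubated 5 h at 37 C, then given test compounds in DMSO plus agonist L165041 (300 nM final). After 17 h at 37 C, beta-lactamase FRET substrate was added; fluorescence read after 2 h at room temperature.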

The target of test [11] is Bile acid receptor (Homo sapiens) (UniProt Q96RI1). Nature of the test: qHTS assay to identify small molecule antagonists of the farnesoid-X-receptor (FXR) signaling pathway (AID 743217; active means well fitted inhibition curve with a large enough effect in the signal ratio in the repeat runs, not every such curve was filed as active; the % refers to the signal ratio). In short, it runs like this:
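FXR-UAS-bla HEK 293T cells pre-incubated 5 h at 37 °C, then exposed to compounds with chenodeoxycholic acid (50 uM final) for 16 h at 37 °C. Beta-lactamase reporter read by LiveBLAzer B/G FRET substrate fluorescence after 2 h at room temperature.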

The target is the same in test [12]. Nature of the test: qHTS assay to identify small molecule agonists of the farnesoid-X-receptor (FXR) signaling pathway (AID 743220; active means well fitted activation curve with a large enough effect in the signal ratio in the repeat runs, not every such curve was filed as active; the % refers to the signal ratio). In short, it runs like this: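 Beta-lactamase reporter under UAS control in GeneBLAzer FXR HEK 293T cells (5000/well) measured with LiveBLAzer FRET substrate after 2 h at room temperature. Compound exposure lasted 16 h at 37C.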

Test [13] is described as follows: qHTS assay to identify small molecule antagonists of the farnesoid-X-receptor (FXR) signaling pathway - cell viability counter screen (AID 743221; active means well fitted cell-killing curve with a large enough effect in the repeat runs, not every such curve was filed as active; further: nearly all actives have a fitted effect of over 50% in size). In a few lines:
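FXR-UAS-bla HEK 293T cells were treated with test compounds plus chenodeoxycholic acid (50 uM final) for 16 h at 37 C. Cell viability in the same wells was then read as CellTiter-Glo luminescence after 30 min at room temperature.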

In test [14] the target is Vitamin D3 receptor (Homo sapiens) (UniProt P11473). Nature of the test: qHTS assay to identify small molecule agonists of the vitamin D receptor (VDR) signaling pathway (AID 743222; calls by dose curve). In short, it runs like this: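 VDR-bla cells were plated 4 h at 37C/5% CO2, then exposed to compounds in DMSO for 16 h. After LiveBLAzer B/G FRET substrate addition and 2 h at room temperature, beta-lactamase reporter fluorescence was read.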
Chain of Vitamin D3 receptor (Homo sapiens) (P11473 whole entry, looked up): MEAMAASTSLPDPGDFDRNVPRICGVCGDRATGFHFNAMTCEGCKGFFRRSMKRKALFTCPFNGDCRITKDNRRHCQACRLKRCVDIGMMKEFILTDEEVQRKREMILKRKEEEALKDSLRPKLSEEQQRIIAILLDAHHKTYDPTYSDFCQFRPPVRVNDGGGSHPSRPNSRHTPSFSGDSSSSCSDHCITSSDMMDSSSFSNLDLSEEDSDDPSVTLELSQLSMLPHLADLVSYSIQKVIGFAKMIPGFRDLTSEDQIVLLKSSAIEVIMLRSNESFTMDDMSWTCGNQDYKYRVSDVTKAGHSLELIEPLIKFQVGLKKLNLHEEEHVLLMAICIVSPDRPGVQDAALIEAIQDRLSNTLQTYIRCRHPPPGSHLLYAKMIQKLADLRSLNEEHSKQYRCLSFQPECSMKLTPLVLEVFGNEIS

For test [15] the target is unchanged. Nature of the test: qHTS assay to identify small molecule antagonists of the vitamin D receptor (VDR) signaling pathway (AID 743223; active means well fitted inhibition curve with a large enough effect in the signal ratio in the repeat runs, not every such curve was filed as active; the % refers to the signal ratio). In short, it runs like this: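 VDR-bla cells were plated, incubated 4 h at 37C, then given compound and 1alpha,25-dihydroxyvitamin D3 (3 nM final). After 16 h at 37C, LiveBLAzer B/G FRET substrate was added for 2 h at room temperature and fluorescence read.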

Test [16] is described as follows: qHTS assay for small molecule agonists of the antioxidant response element (ARE) signaling pathway (AID 743202; active means well fitted activation curve with a large enough effect in the signal ratio in the repeat runs, not every such curve was filed as active; the % refers to the signal ratio). In short, it runs like this: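 Quantitative high-throughput format in HepG2 cells bearing an integrated ARE-beta-lactamase reporter. Compound exposure lasted 16 h at 37 C, and fluorescence was read 2 h after adding LiveBLAzer B/G substrate at room temperature.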

A short description of test [17]: qHTS assay to identify small molecule agonists of the peroxisome proliferator-activated receptor delta (PPARd) signaling pathway - cell viability counter screen (AID 743211). Further: nearly all actives have a fitted effect of over 55% in size. In a few lines:
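PPARd-bla HEK293H cells (UAS-beta-lactamase reporter) were treated with compounds for 17 h at 37 C. Viability was then read in the same wells by CellTiter-Glo luminescence after 30 min at room temperature.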

Test [18] in a line: qHTS assay to identify small molecule agonists of the farnesoid-X-receptor (FXR) signaling pathway - cell viability counter screen (AID 743218). Further: nearly all actives have a fitted effect of over 45% in size. In short, it runs like this:
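FXR-UAS-bla HEK 293T cells, plated 5 h at 37 C, were exposed to compounds for 16 h at 37 C. CellTiter-Glo was then added to the same wells as the bla readout; luminescence read after 30 min at room temperature.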

Test [19] concerns the target Peroxisome proliferator-activated receptor gamma (Homo sapiens) (UniProt P37231). Nature of the test: qHTS assay to identify small molecule agonists of the peroxisome proliferator-activated receptor gamma (PPARg) signaling pathway (AID 743094; active means well fitted activation curve with a large enough effect in the signal ratio in the repeat runs, not every such curve was filed as active; the % refers to the signal ratio). In short, it runs like this:
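GeneBLAzer PPARg UAS-bla HEK293H cells carrying a stably integrated beta-lactamase reporter were pre-incubated 5 h at 37C, then exposed to compounds in DMSO for 17 h at 37C; LiveBLAzer B/G FRET substrate was added for 1 h at room temperature and fluorescence read.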

For test [20] the target is unchanged. Nature of the test: qHTS assay to identify small molecule antagonists of the peroxisome proliferator-activated receptor gamma (PPARg) signaling pathway (AID 743191; calls by dose curve; further: series mostly up to about 63 µM; nearly all actives have a fitted effect of over 30% in size). In a few lines:
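Beta-lactamase reporter under UAS control in HEK293H PPARg-bla cells; compound treatment 17 h at 37C. Read-out: fluorescence intensity after 1 h room-temperature incubation with LiveBLAzer B/G FRET substrate.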

Structures are written as SMILES. “And” between values parts separate entries of the source, which are not always exact repeats. Equal entries are not always repeated. Records with an inconclusive call do not appear. The source made the active and inactive calls. Unless noted, the call rests on the fitted dose curve; in most records, active means well fitted curve in the direction sought with a large enough effect in the repeat runs; inconclusive means weak or mixed curves; inactive means no such curve, though single readings can be large; an effect the other way counts as inactive or inconclusive.

Chain of Peroxisome proliferator-activated receptor gamma (Homo sapiens) (P37231 whole entry, looked up): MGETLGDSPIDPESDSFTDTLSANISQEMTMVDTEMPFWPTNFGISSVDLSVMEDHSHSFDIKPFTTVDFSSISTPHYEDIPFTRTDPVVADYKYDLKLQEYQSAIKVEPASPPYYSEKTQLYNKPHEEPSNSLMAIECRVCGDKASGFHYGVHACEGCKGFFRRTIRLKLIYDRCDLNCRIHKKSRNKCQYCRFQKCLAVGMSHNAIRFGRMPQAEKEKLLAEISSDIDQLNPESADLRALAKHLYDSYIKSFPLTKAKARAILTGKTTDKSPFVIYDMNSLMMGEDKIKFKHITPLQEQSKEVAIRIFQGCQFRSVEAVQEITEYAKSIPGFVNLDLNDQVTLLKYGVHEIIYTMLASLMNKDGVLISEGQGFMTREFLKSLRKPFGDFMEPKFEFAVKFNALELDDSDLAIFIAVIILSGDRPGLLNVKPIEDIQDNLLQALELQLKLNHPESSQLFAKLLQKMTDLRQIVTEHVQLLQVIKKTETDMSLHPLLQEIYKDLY
Chain of Peroxisome proliferator-activated receptor delta (Homo sapiens) (Q03181 whole entry, looked up): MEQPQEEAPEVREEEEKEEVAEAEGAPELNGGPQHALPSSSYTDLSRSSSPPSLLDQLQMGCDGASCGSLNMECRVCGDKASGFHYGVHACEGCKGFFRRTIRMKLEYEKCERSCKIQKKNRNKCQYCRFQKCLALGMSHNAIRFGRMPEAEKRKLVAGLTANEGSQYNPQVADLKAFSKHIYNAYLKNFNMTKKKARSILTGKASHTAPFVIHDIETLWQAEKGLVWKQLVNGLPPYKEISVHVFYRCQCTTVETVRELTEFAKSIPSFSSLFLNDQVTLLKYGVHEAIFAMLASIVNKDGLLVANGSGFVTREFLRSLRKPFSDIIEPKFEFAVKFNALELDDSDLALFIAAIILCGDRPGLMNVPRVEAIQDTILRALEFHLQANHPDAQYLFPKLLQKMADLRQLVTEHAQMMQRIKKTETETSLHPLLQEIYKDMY
Chain of Bile acid receptor (Homo sapiens) (Q96RI1 whole entry, looked up): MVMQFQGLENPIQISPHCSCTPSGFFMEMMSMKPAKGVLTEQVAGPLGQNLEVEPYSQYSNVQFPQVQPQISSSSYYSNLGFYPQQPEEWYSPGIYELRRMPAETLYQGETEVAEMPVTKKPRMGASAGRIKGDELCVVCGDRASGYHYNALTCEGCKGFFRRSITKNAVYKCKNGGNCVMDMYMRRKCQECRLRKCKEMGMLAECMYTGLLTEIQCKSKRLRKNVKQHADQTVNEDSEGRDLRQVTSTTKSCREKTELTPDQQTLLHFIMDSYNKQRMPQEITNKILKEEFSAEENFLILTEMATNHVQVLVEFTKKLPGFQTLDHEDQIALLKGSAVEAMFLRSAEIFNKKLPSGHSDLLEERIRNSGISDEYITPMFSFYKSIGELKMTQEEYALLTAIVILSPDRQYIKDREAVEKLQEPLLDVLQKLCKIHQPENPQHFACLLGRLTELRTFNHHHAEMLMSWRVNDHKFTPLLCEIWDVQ

Consider `Nc1ccc(Cl)c(N)c1`, for which the Potency entry in test [1], in [3], in test [5] and in test [8] was “inactive” each time. Besides, the Potency in test [2] is 19.4 µM (active) and 7.7 µM (active). For the same molecule, the outcome in [4], in test [6], in test [7], in test [9], in test [10] and in test [11] was inactive. Moreover, the molecule was called inactive in [12], in test [13], in test [14] and in test [15].

As to `CC(C)=CCl`, the Potency result in test [1], in test [2], in test [3], in test [16], in test [5] and in [8] was “inactive” throughout. Besides, the molecule was classed as inactive in [4], in test [6], in test [7], in [17], in test [9] and in [11]. Further, the result in [18], in test [12], in test [13], in [14] and in [15] was inactive.

For `CC(=O)OC1CC(C)OC(C)O1` (configuration not stated), the Potency entry in [1], in test [2], in test [3], in [16], in test [5] and in test [8] was “inactive” each time. Further, the molecule was called inactive in test [19], in test [4], in [6], in [17], in [9] and in [11]. Also, the molecule was classed as inactive in test [12] and in [13].

With `CN(C)CCOC(=O)COc1ccc(Cl)cc1`, the Potency result in test [1], in [3], in [5] and in test [8] was “inactive” in each case. In addition, the outcome in test [19], in [4], in test [6], in test [7], in [9] and in [13] was inactive. The molecule was called inactive in test [14] and in test [15].

`CCCCCCCCCCCCCCCC(=O)OC(C)C`: the Potency entry in [3], in [16], in test [5] and in [8] was “inactive” in each case. Moreover, the molecule was classed as inactive in [4], in test [6], in [17], in test [9], in [10] and in test [13]. The result in test [14] and in test [15] was inactive.

As for `Nc1nc(N)nc(-c2ccccc2)n1`, the Potency result in test [1], in test [3], in test [16], in test [5] and in test [8] was “inactive” throughout. The result in test [19], in [20], in [4], in test [6], in test [7] and in [17] was inactive. Besides, the result in [9], in test [10], in [18] and in test [13] was inactive.

As to `CCCOC(=O)c1ccccc1`, the Potency entry in test [1], in [2], in test [3], in [16], in test [5] and in [8] was “inactive” throughout. Also, the call in [19], in test [4], in test [6], in test [17], in test [9] and in test [18] was inactive. In addition, the result in test [13], in [14] and in test [15] was inactive.

As to `CCO[Si](CCCN)(OCC)OCC`, the Potency result in test [1], in test [3], in [16], in test [5] and in test [8] was “inactive” throughout. Besides, the outcome in test [19], in test [20], in [4], in test [6], in test [7] and in test [17] was inactive. The outcome in [9], in test [11], in test [18], in test [12], in [13] and in [14] was inactive. The molecule was classed as inactive in [15].

Consider `CN/C(=C\[N+](=O)[O-])NCCSCc1csc(CN(C)C)n1`, for which the Potency result in test [1], in test [3], in [16], in test [5] and in test [8] was “inactive” throughout. Besides, the molecule was classed as inactive in test [19], in test [4], in test [6], in [7], in test [9] and in test [13].

Consider `COc1ccc([N+](=O)[O-])cc1N`, for which the Potency entry in [1], in test [3], in test [16], in test [5] and in test [8] was “inactive” each time. Also, the result in test [19], in test [20], in test [4], in test [6], in test [7] and in [9] was inactive. Also, the call in test [10], in test [11], in test [18], in [12], in test [13] and in [14] was inactive. In test [15], the call was inactive.
